{"source": "PubChem BioAssay AID602468", "about": "(The Scripps Research Institute Molecular Screening Center, 2012)", "system": "MBM", "test": "selectivity across cysteine-reactive proteome – gel-based competitive ABPP, fluorescence, MBM, Neuro-2A, selectivity assay for PME-1 inhibitor project, late-stage follow-up (AID 602468)", "settings": "MBM or Neuro-2A, in vitro, at 10 µM, active compounds read low", "note": "Unmarked numbers belong to inactive results. How the calls were made is not given here."}
{"smiles": "CC[C@@]1(c2ccc(C)cc2)C(=O)N(C(=O)OC(C)C)N1C(=O)OC(C)C", "values": [{"measurement": "number of anti-targets inhibited", "value": 0}]}
